# Test results taken from the supplement of paper PMC8728848.
# About 410 targets per protein were measured; listed, in parts, are those with the strongest signals and a random draw of the rest.
# Assays:
# Experiment in all cases: glycan array binding signal (z-score within array); higher = stronger binding
# Conditions in all cases: glycan notation: IUPAC condensed, linker removed
# [1] = biological target: Fuc(a1-2)Gal(b1-3)GalNAc
# How it was run: (§1)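 From the Consortium for Functional Glycomics database, 3228 arrays were curated, keeping only those whose protein sequence was available. Binding is given as a within-array Z-score averaged across arrays sharing a protein sequence and across linkers. Negative Z-scores can be read as non-binding.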
# [2] = biological target: Fuc(a1-2)Gal(b1-4)Glc6S
# How it was run: as §1
# [3] = biological target: Fuc(a1-2)Gal(b1-4)GlcNAc(b1-3)GalNAc
# How it was run: as §1
# [4] = biological target: Fuc(a1-2)Gal(b1-4)[Fuc(a1-3)]GlcNAc(b1-2)[Fuc(a1-2)Gal(b1-4)[Fuc(a1-3)]GlcNAc(b1-4)]Man(a1-3)[Fuc(a1-2)Gal(b1-4)[Fuc(a1-3)]GlcNAc(b1-2)Man(a1-6)]Man(b1-4)GlcNAc(b1-4)GlcNAc
# How it was run: as §1
# [5] = biological target: Fuc(a1-2)[Gal(a1-3)]Gal(b1-3)GlcNAc(b1-2)Man(a1-3)[Fuc(a1-2)[Gal(a1-3)]Gal(b1-3)GlcNAc(b1-2)Man(a1-6)]Man(b1-4)GlcNAc(b1-4)[Fuc(a1-6)]GlcNAc
# How it was run: as §1
# [6] = biological target: Fuc(a1-2)[Gal(a1-3)]Gal(b1-3)GlcNAc(b1-6)GalNAc
# How it was run: as §1
# [7] = biological target: Fuc(a1-2)[Gal(a1-3)]Gal(b1-4)GlcNAc(b1-2)Man(a1-3)[Fuc(a1-2)[Gal(a1-3)]Gal(b1-4)GlcNAc(b1-2)Man(a1-6)]Man(b1-4)GlcNAc(b1-4)[Fuc(a1-6)]GlcNAc
# How it was run: as §1
# [8] = biological target: Fuc(a1-2)[Gal(a1-3)]Gal(b1-4)GlcNAc(b1-3)[Fuc(a1-2)[Gal(a1-3)]Gal(b1-4)GlcNAc(b1-6)]GalNAc
# How it was run: as §1
# [9] = biological target: Fuc(a1-2)[Gal(a1-3)]Gal(b1-4)GlcNAc(b1-6)GalNAc
# How it was run: as §1
# [10] = biological target: Fuc(a1-2)[GalNAc(a1-3)]Gal(b1-4)GlcNAc(b1-2)Man
# How it was run: as §1
# [11] = biological target: Fuc(a1-2)[GalNAc(b1-3)]Gal
# How it was run: as §1
# [12] = biological target: Fuc(a1-3)[Gal(b1-4)]Glc6S
# How it was run: as §1
# [13] = biological target: Fuc(a1-3)[Gal(b1-4)]GlcNAc(b1-2)Man(a1-3)[Fuc(a1-3)[Gal(b1-4)]GlcNAc(b1-2)Man(a1-6)]Man(b1-4)GlcNAc(b1-4)GlcNAc
# How it was run: as §1
# [14] = biological target: Gal(a1-3)Gal(b1-4)[Fuc(a1-3)]GlcNAc
# How it was run: as §1
# [15] = biological target: Gal(b1-3)GlcNAc(b1-3)Gal(b1-4)Glc
# How it was run: as §1
# [16] = biological target: Gal(b1-3)GlcNAc(b1-3)Gal(b1-4)GlcNAc(b1-2)[Gal(b1-3)GlcNAc(b1-3)Gal(b1-4)GlcNAc(b1-6)]Man(a1-6)[Gal(b1-3)GlcNAc(b1-3)Gal(b1-4)GlcNAc(b1-2)Man(a1-3)]Man(b1-4)GlcNAc(b1-4)[Fuc(a1-6)]GlcNAc
# How it was run: as §1
# [17] = biological target: Gal(b1-4)GlcNAc(b1-3)Gal(b1-4)GlcNAc(b1-3)Gal(b1-4)GlcNAc(b1-3)Gal(b1-4)GlcNAc(b1-2)Man(a1-3)[Gal(b1-4)GlcNAc(b1-3)Gal(b1-4)GlcNAc(b1-3)Gal(b1-4)GlcNAc(b1-3)Gal(b1-4)GlcNAc(b1-2)Man(a1-6)]Man(b1-4)GlcNAc(b1-4)[Fuc(a1-6)]GlcNAc
# How it was run: as §1
# [18] = biological target: Gal(b1-4)GlcNAc(b1-3)Gal(b1-4)GlcNAc(b1-6)[Gal(b1-3)]GalNAc
# How it was run: as §1
# [19] = biological target: Gal3S(b1-3)GalNAc
# How it was run: as §1
# [20] = biological target: GalNAc(a1-3)GalNAc(b1-3)Gal(a1-4)Gal(b1-4)Glc
# How it was run: as §1
# [21] = biological target: GalNAc(b1-3)GalNAc
# How it was run: as §1
# [22] = biological target: GlcNAc(a1-4)Gal(b1-3)GlcNAc
# How it was run: as §1
# [23] = biological target: GlcNAc(a1-4)Gal(b1-4)GlcNAc(b1-3)Gal(b1-4)GlcNAc(b1-3)Gal(b1-4)GlcNAc
# How it was run: as §1
# [24] = biological target: GlcNAc(b1-2)Gal(b1-3)GalNAc
# How it was run: as §1
# [25] = biological target: GlcNAc(b1-2)Man(a1-3)[GlcNAc(b1-2)Man(a1-6)]Man(b1-4)GlcNAc(b1-4)[Fuc(a1-6)]GlcNAc
# How it was run: as §1
# [26] = biological target: GlcNAc(b1-3)Gal(b1-4)GlcNAc(b1-3)Gal(b1-4)GlcNAc(b1-2)Man(a1-3)[GlcNAc(b1-3)Gal(b1-4)GlcNAc(b1-3)Gal(b1-4)GlcNAc(b1-2)Man(a1-6)]Man(b1-4)GlcNAc(b1-4)[Fuc(a1-6)]GlcNAc
# How it was run: as §1
# [27] = biological target: GlcNAc(b1-3)Gal(b1-4)GlcNAc(b1-3)Gal(b1-4)GlcNAc(b1-2)[GlcNAc(b1-3)Gal(b1-4)GlcNAc(b1-3)Gal(b1-4)GlcNAc(b1-6)]Man(a1-6)[GlcNAc(b1-3)Gal(b1-4)GlcNAc(b1-3)Gal(b1-4)GlcNAc(b1-2)Man(a1-3)]Man(b1-4)GlcNAc(b1-4)[Fuc(a1-6)]GlcNAc
# How it was run: as §1
# [28] = biological target: GlcNAc(b1-3)Gal(b1-4)GlcNAc(b1-3)Gal(b1-4)GlcNAc(b1-3)Gal(b1-4)GlcNAc(b1-2)Man(a1-3)[GlcNAc(b1-3)Gal(b1-4)GlcNAc(b1-3)Gal(b1-4)GlcNAc(b1-3)Gal(b1-4)GlcNAc(b1-2)Man(a1-6)]Man(b1-4)GlcNAc(b1-4)GlcNAc
# How it was run: as §1
# [29] = biological target: GlcNAc(b1-3)Gal(b1-4)GlcNAc(b1-3)Gal(b1-4)GlcNAc(b1-3)Gal(b1-4)GlcNAc(b1-2)Man(a1-3)[GlcNAc(b1-3)Gal(b1-4)GlcNAc(b1-3)Gal(b1-4)GlcNAc(b1-3)Gal(b1-4)GlcNAc(b1-2)Man(a1-6)]Man(b1-4)GlcNAc(b1-4)[Fuc(a1-6)]GlcNAc
# How it was run: as §1
# [30] = biological target: GlcNAc(b1-3)Gal(b1-4)GlcNAc(b1-3)Gal(b1-4)GlcNAc(b1-3)Gal(b1-4)GlcNAc(b1-2)[GlcNAc(b1-3)Gal(b1-4)GlcNAc(b1-3)Gal(b1-4)GlcNAc(b1-3)Gal(b1-4)GlcNAc(b1-6)]Man(a1-6)[GlcNAc(b1-3)Gal(b1-4)GlcNAc(b1-3)Gal(b1-4)GlcNAc(b1-3)Gal(b1-4)GlcNAc(b1-2)Man(a1-3)]Man(b1-4)GlcNAc(b1-4)[Fuc(a1-6)]GlcNAc
# How it was run: as §1
# [31] = biological target: GlcNAc(b1-3)Gal(b1-4)GlcNAc(b1-3)Gal(b1-4)GlcNAc(b1-3)Gal(b1-4)GlcNAc(b1-3)Gal(b1-4)GlcNAc(b1-2)Man(a1-3)[GlcNAc(b1-3)Gal(b1-4)GlcNAc(b1-3)Gal(b1-4)GlcNAc(b1-3)Gal(b1-4)GlcNAc(b1-3)Gal(b1-4)GlcNAc(b1-2)Man(a1-6)]Man(b1-4)GlcNAc(b1-4)GlcNAc
# How it was run: as §1
# [32] = biological target: GlcNAc(b1-3)Gal(b1-4)GlcNAc(b1-3)Gal(b1-4)GlcNAc(b1-3)Gal(b1-4)GlcNAc(b1-3)Gal(b1-4)GlcNAc(b1-2)Man(a1-3)[GlcNAc(b1-3)Gal(b1-4)GlcNAc(b1-3)Gal(b1-4)GlcNAc(b1-3)Gal(b1-4)GlcNAc(b1-3)Gal(b1-4)GlcNAc(b1-2)Man(a1-6)]Man(b1-4)GlcNAc(b1-4)[Fuc(a1-6)]GlcNAc
# How it was run: as §1
# [33] = biological target: GlcNAc(b1-3)Gal(b1-4)GlcNAc(b1-3)Gal(b1-4)GlcNAc(b1-3)Gal(b1-4)GlcNAc(b1-3)Gal(b1-4)GlcNAc(b1-2)[GlcNAc(b1-3)Gal(b1-4)GlcNAc(b1-3)Gal(b1-4)GlcNAc(b1-3)Gal(b1-4)GlcNAc(b1-3)Gal(b1-4)GlcNAc(b1-6)]Man(a1-6)[GlcNAc(b1-3)Gal(b1-4)GlcNAc(b1-3)Gal(b1-4)GlcNAc(b1-3)Gal(b1-4)GlcNAc(b1-3)Gal(b1-4)GlcNAc(b1-2)Man(a1-3)]Man(b1-4)GlcNAc(b1-4)[Fuc(a1-6)]GlcNAc
# How it was run: as §1
# [34] = biological target: GlcNAc(b1-3)Gal(b1-4)GlcNAc(b1-3)Gal(b1-4)GlcNAc(b1-3)GalNAc
# How it was run: as §1
# [35] = biological target: GlcNAc(b1-3)Gal(b1-4)GlcNAc(b1-3)[GlcNAc(b1-3)Gal(b1-4)GlcNAc(b1-3)]GalNAc
# How it was run: as §1
# [36] = biological target: Neu5Ac(a2-3)Gal(b1-3)GalNAc(b1-3)Gal(b1-4)GlcNAc
# How it was run: as §1
# [37] = biological target: Neu5Ac(a2-3)Gal(b1-3)GalNAc(b1-4)[Neu5Ac(a2-3)]Gal(b1-4)Glc
# How it was run: as §1
# [38] = biological target: Neu5Ac(a2-3)Gal(b1-3)GlcNAc(b1-2)Man
# How it was run: as §1
# [39] = biological target: Neu5Ac(a2-3)Gal(b1-3)GlcNAc(b1-3)Gal(b1-4)GlcNAc
# How it was run: as §1
# [40] = biological target: Neu5Ac(a2-3)Gal(b1-3)]Neu5Ac(a2-3)Gal(b1-4)]GlcNAc
# How it was run: as §1
# [41] = biological target: Neu5Ac(a2-6)Gal(b1-4)GlcNAc(b1-2)Man(a1-3)[Neu5Ac(a2-3)Gal(b1-4)GlcNAc(b1-2)Man(a1-6)]Man(b1-4)GlcNAc(b1-4)GlcNAc
# How it was run: as §1
# [42] = biological target: Neu5Ac(a2-6)Gal(b1-4)GlcNAc(b1-2)Man(a1-6)Man(b1-4)GlcNAc(b1-4)GlcNAc
# How it was run: as §1
# [43] = biological target: Neu5Gc(a2-6)Gal(b1-4)GlcNAc
# How it was run: as §1
binder,measurement,setting,value
Jacalin (Artocarpus integrifolia) (protein) MAYSSLLSLSVLALLFSISSADTRKWFLANGINQNPIGIIEAAVGVSEDLLNLNGMEAKNDEQSGISQTVIVGPWGAKVSTSSNGKAFDDGAFTGIREINLSYNKETAIGDFQVVYDLNGSPYVGQNHKSFITGFTPVKISLDFPSEYIMEVSGYTGNVSGYVVVRSLTFKTNKKTYGPYGVTSGTPFNLPIENGLIVGFKGSIGYWLDYFSMYLSL,glycan array binding signal (z-score),[1],0.218
same,glycan array binding signal (z-score),[2],-0.249
same,glycan array binding signal (z-score),[3],0.829
same,glycan array binding signal (z-score),[4],-0.131
same,glycan array binding signal (z-score),[5],-0.249
same,glycan array binding signal (z-score),[6],-0.265
same,glycan array binding signal (z-score),[7],-0.211
same,glycan array binding signal (z-score),[8],-0.332
same,glycan array binding signal (z-score),[9],-0.217
same,glycan array binding signal (z-score),[10],-0.29
same,glycan array binding signal (z-score),[11],0.341
same,glycan array binding signal (z-score),[12],-0.23
same,glycan array binding signal (z-score),[13],-0.259
same,glycan array binding signal (z-score),[14],-0.268
same,glycan array binding signal (z-score),[15],-0.279
same,glycan array binding signal (z-score),[16],-0.084
same,glycan array binding signal (z-score),[17],0.12
same,glycan array binding signal (z-score),[18],0.001
same,glycan array binding signal (z-score),[19],1.89
same,glycan array binding signal (z-score),[20],-0.256
same,glycan array binding signal (z-score),[21],3.34
same,glycan array binding signal (z-score),[22],0.435
same,glycan array binding signal (z-score),[23],2.63
same,glycan array binding signal (z-score),[24],2.21
same,glycan array binding signal (z-score),[25],0.257
same,glycan array binding signal (z-score),[26],2.52
same,glycan array binding signal (z-score),[27],2.41
same,glycan array binding signal (z-score),[28],3.65
same,glycan array binding signal (z-score),[29],3.32
same,glycan array binding signal (z-score),[30],4.09
same,glycan array binding signal (z-score),[31],4.05
same,glycan array binding signal (z-score),[32],4.23
same,glycan array binding signal (z-score),[33],5.64
same,glycan array binding signal (z-score),[34],1.03
same,glycan array binding signal (z-score),[35],0.857
same,glycan array binding signal (z-score),[36],-0.336
same,glycan array binding signal (z-score),[37],-0.262
same,glycan array binding signal (z-score),[38],-0.194
same,glycan array binding signal (z-score),[39],-0.274
same,glycan array binding signal (z-score),[40],-0.263
same,glycan array binding signal (z-score),[41],-0.241
same,glycan array binding signal (z-score),[42],-0.259
same,glycan array binding signal (z-score),[43],-0.247
